# Source: article PMC4336329 (PLoS ONE, 2015)
# Out of some 310,000 compounds screened, about 14,000 (4.5%) showed an effect of 50% or more. Effects have a minus sign here. The entries come from a sample that favours strong results as a whole.
# Target: human ether-à-go-go-related gene (hERG) potassium channel (human, UniProt Q12809)
# Assay: primary screen, population patch clamp on CHO cells stably expressing hERG; higher = less effect of the substance
# 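Also: peak tail current of the secondary pulse compared with the same well before compound.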
# Chain of human ether-à-go-go-related gene (hERG) potassium channel (Q12809 whole entry, looked up): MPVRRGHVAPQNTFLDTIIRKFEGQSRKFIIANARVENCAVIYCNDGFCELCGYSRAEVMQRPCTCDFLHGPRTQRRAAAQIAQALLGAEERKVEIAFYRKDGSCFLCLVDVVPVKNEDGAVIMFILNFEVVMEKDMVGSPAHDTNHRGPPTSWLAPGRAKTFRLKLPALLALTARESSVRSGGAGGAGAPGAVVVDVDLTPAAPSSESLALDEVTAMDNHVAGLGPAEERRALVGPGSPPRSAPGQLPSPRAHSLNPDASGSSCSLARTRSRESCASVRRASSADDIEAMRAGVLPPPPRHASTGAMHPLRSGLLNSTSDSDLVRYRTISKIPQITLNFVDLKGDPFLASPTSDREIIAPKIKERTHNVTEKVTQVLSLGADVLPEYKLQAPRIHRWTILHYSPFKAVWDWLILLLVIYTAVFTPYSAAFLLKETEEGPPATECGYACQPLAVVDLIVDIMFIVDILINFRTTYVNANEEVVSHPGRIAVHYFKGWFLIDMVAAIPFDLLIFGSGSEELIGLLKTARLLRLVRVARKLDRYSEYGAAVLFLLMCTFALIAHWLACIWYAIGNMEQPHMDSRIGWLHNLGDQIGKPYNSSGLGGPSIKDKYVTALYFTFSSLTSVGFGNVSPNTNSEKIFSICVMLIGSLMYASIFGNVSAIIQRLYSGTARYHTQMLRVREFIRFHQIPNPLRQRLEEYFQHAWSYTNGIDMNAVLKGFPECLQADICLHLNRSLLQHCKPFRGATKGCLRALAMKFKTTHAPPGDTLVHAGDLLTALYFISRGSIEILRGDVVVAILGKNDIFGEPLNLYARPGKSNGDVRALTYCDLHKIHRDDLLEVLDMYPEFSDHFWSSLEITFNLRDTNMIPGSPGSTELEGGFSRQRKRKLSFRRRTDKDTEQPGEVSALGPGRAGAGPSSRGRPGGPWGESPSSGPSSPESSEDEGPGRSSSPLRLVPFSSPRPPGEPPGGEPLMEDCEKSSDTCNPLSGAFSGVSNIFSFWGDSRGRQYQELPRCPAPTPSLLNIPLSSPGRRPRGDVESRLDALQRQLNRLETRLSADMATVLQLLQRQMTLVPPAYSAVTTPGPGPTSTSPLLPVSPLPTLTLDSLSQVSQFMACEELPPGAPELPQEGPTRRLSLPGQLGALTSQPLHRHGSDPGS
row,SMILES,"hERG current change (%, negative = inhibition) at 10uM [%]"
1,Cc1cc(OCC(=O)NC2CCN(Cc3ccccc3)CC2)c2c(C)c(C)c(=O)oc2c1,-22.4
2,O=C(CN1CCC(O)(c2ccc3c(c2)OCO3)CC1)NC1CCCCC1,3.07
3,COc1ccc(-n2nc([N+](=O)[O-])c(=NC3CCN(Cc4ccccc4)CC3)n2O)cc1,-39.8
4,COc1ccc(N(C(=O)CNC(=O)c2cccs2)C(C(=O)NCC2CCCO2)c2ccccc2)cc1OC (stereo not shown),4.94
5,COc1ccc(C(=O)OCC(=O)c2cc(C)n(CC3CCCO3)c2C)cc1[N+](=O)[O-] (stereo not shown),-42.9
6,COc1cccc(C(=O)Nc2nnc(-c3ccccc3)s2)c1OC,4.52
7,CSc1ncccc1C(=O)Nc1cccc(S(=O)(=O)N2CCCCC2)c1,-64.3
8,CCC(C)(C)C1CCc2[nH]nc(C(=O)NC(C)C)c2C1 (stereo not shown),12.7
9,O=c1[nH]ncc2c3ccccc3n(Cc3ccccc3)c12,15.8
10,CCOC(=O)c1cc2[nH]c3ccccc3c2[n+](-c2ccc([N+](=O)[O-])cc2)c1N.O=C([O-])C(F)(F)F,-58.4
11,CCCCc1cc(=O)oc2cc(OCC(=O)NCC3CCC(C(=O)O)CC3)ccc12 (stereo not shown),18
12,Cn1ccnc1C1CCCCN1Cc1nc(-c2ccc3c(c2)OCO3)no1 (stereo not shown),-7.65
13,COc1ccc(OCc2cccc(C(=O)NN)c2)cc1,2.35
14,CCC(C)(C)n1nnnc1C(C(C)C)N1CCN(C(=O)c2ccco2)CC1 (stereo not shown),-29.7
15,Cc1ccc(CSc2[nH]c(=O)ncc2C)cc1,10.7
16,C=CCn1c(CNC(=O)c2cccs2)n[nH]c1=S,15.5
17,COc1ccc(NC(=O)CN(C)C(=O)c2ccc(NS(=O)(=O)c3ccc(C)c([N+](=O)[O-])c3)cc2)cc1,-2.55
18,CCn1c(-c2ccco2)n[nH]c1=S,12
19,O=C(COc1ccc(Br)cc1)NNC(=O)c1ccc(-n2cncn2)c([N+](=O)[O-])c1,-61
20,CCCCN(C)CCNC(=O)c1ccc(Cn2c(=S)[nH]c3ccc(Br)cc3c2=O)cc1,-41
21,CC(C)Cc1nc(SCc2cccnc2)c2c(=O)n(C)c(=O)n(C)c2n1,-8.32
22,C#C[C@]1(O)CCC2C3CCC4=Cc5oncc5CC4(C)C3CCC21C (stereo partly shown),-3.2
23,COc1ccc(CN2CCN(CC3CC3)CC2CCO)c(C)c1C (stereo not shown),-0.714

row,SMILES,"hERG current change (%, negative = inhibition) at 10uM [%]"
1,CC(=O)Oc1ccc2nc(-c3ccc(Br)o3)oc(=O)c2c1,21.5
2,COc1ccc(-c2nnc(SCC(=O)c3cc(C)n(Cc4cccs4)c3C)o2)cc1,5.36
3,CC1CCCCN1S(=O)(=O)c1ccc(C(=O)N(CCCN(C)C)c2nc3ccc(Br)cc3s2)cc1.Cl (stereo not shown),-37
4,CCn1c2ccccc2c2cc(NC(=O)C(=O)NCC3CCCO3)ccc21 (stereo not shown),-6.57
5,C/C=C(/C)C(=O)OC1c2c(ccc3ccc(=O)oc23)OC(C)(C)C1OC(=O)/C(C)=C\C (stereo not shown),-12.3
6,CCOC(=O)C1(CCOc2ccccc2)CCN(Cc2cccc(OC)c2)CC1,-76.1
7,CCOc1ccc(Cl)cc1S(=O)(=O)N1CCCC1,-6.06
8,CC(C)Cn1c(N)c(C(=O)COC(=O)COc2cccc(C(F)(F)F)c2)c(=O)n(C)c1=O,-50.9
9,O=S(=O)(Nc1c(F)cccc1F)c1ccc2c(c1)OCCO2,9.82
10,CCCCNc1c(-c2ccc(OC)c(SC3CCCCC3)c2)nc2cnccn12.O=C(O)C(F)(F)F,-14.4
11,CCCc1nc(SCC(=O)Nc2nnc(SCC)s2)c2c(=O)n(C)c(=O)n(C)c2n1,3.68
12,CCOC(=O)c1c(NC(=O)c2cccs2)sc(C)c1CC,2.45
13,Cc1sc2ncnc(N3CCC(C(=O)NNC(=O)COc4ccccc4F)CC3)c2c1C,-57
14,CCn1nc(C)c(CNC(=O)CCc2nnc(Cc3c[nH]c4ccccc34)o2)c1C,42
15,COc1cc(C(=O)NCC2(N(C)C)CCCCC2)ccc1OCc1ccccc1,-59.7
16,Cc1cc2c(C)nc(N/N=C/c3ccc(F)cc3)nc2o1,-52.7
17,Cc1ccc(S(=O)(=O)N(C)c2ccccc2C(=O)Nc2c(F)cccc2F)cc1,3.31
18,CC(=O)n1cc(N(C(=O)CCl)c2ccccc2)c2ccccc21,1.19
19,O=C(CSc1cccc[n+]1[O-])c1cc2ccccc2o1,-4.46
20,CC1(C)Cc2c(c(N3CCOCC3)nc3sc(C(N)=O)c(N)c23)CO1,-5.66
21,O=C(Cc1ccc(Cl)cc1)NCCS(=O)(=O)N1CCN(c2ccccc2F)CC1,-10.6
22,CC(OCC(O)CN(C)CCOc1ccccc1)c1ccc(Cl)cc1 (stereo not shown),-43.5
23,Cc1csc(=O)n1CC(=O)OCC(=O)c1c(N)n(CC(C)C)c(=O)n(C)c1=O,-10.7

row,SMILES,"hERG current change (%, negative = inhibition) at 10uM [%]"
1,CC(NC(=O)c1ccc(F)cc1Cl)C1CC2CCC1C2 (stereo not shown),4.99
2,COc1cc(C)c(S(=O)(=O)NOCc2ccc([N+](=O)[O-])cc2)c(C)c1C,8.43
3,CCC(=O)N1CCc2cc(S(=O)(=O)CCC(=O)NCc3ccc4c(c3)OCO4)ccc21,0.659
4,CCOc1ccccc1NC(=O)c1cc(C(=O)c2cc(OC)ccc2O)coc1=N,-20.3
5,O=c1c(-c2nnc(SCc3ccc(Cl)c(Cl)c3)o2)cccn1Cc1ccccc1,1.6
6,CCCC(=O)NCc1cc(-c2nn(C)c(=O)c3ccccc23)ccc1OC,7.01
7,CCOC(=O)c1nn(-c2ccccc2)c(=O)c(C#N)c1C,13.5
8,CCOC(=O)c1nn(-c2ccc(C)cc2)c(=O)cc1OCC(=O)N1CCN(c2ccccc2)CC1,-51.9
9,CCc1nc(SCC(=O)Nc2cccc3ccccc23)[nH]c(=O)c1C,8.16
10,CC[n+]1c(S(=O)(=O)[O-])ccc2ccc(C)cc21,6.26
11,COc1ccc([N+](=O)[O-])cc1NC(=O)CCN1CCN(C)CC1,16.3
12,FC(F)(F)c1cnc(N2CCN(C(=S)NCc3ccccc3)CC2)c(Cl)c1,-11.3
13,Cc1csc(N)n1,7.04
14,CCOCCCN(C)C1CCN(C(=O)c2oc3ccccc3c2NC(=O)Cc2ccc([N+](=O)[O-])cc2)CC1,-81.5
15,CCOc1cc2[nH]c(=O)n(Cc3ccc(C(=O)NCCCN4CCCC4=O)cc3)c(=O)c2cc1OCC,16.2
16,CCCN(Cc1nnc(-c2ccccc2Cl)o1)C(=O)c1cc(S(=O)(=O)N2CCOCC2)ccc1F,-47.7
17,O=C(c1ccc(Cl)cc1)C1CCCN(Cc2cccc3ncccc23)C1 (stereo not shown),-52.1
18,COc1ccc(C/C(O)=C(\C#N)c2nc3ccccc3s2)cc1,11.6
19,COc1ccc(-[n+]2c(C)cc(/C=C3\Sc4ccccc4N3C)cc2C)cc1.[I-],-60.2
20,O=C(COc1ccc(Cl)cc1)N1CCN(c2ccc([N+](=O)[O-])c(N3CCOCC3)c2)CC1,-71.5
21,Cc1onc(-c2ccccc2)c1C(=O)Nc1sccc1C#N,7.27
22,CS(=O)(=O)c1ccc(C(=O)OCC(=O)NC(=O)C2CCCCC2)cc1[N+](=O)[O-],28.1
23,Cc1ccc(CNS(=O)(=O)c2cc3c(cc2C)NC(=O)CO3)cc1,-39.8

row,SMILES,"hERG current change (%, negative = inhibition) at 10uM [%]"
1,CC(C)CCN1CCN(Cc2cc3ccccc3[nH]2)CC1CCO (stereo not shown),-22.4
2,CC1=C(C(=O)Nc2ccccn2)C(c2ccc(N(C)C)cc2)n2ncnc2N1 (stereo not shown),-62.7
3,COc1cc2c(cc1OC)C1(CCCC1)CNC2C.Cl (stereo not shown),-3.04
4,O=C(CNC(=O)C1COc2ccccc2O1)N/N=C/c1cc(Br)c(O)c(Br)c1 (stereo not shown),-7.99
5,CCOc1ccc(NC(=O)CN2CCN(CC(=O)c3ccc(OC)c(OC)c3)CC2)cc1,-84.4
6,CCCCCCCCCCCCN1[C@@H](CC(=O)OC)c2cc(F)cc(F)c2S1(=O)=O,11.1
7,CN1CCN(C(=O)c2cc3sc4ccccc4c3s2)CC1,-15.5
8,CCN1CCN(C(c2cccc(OC)c2)c2sc3nc(C)nn3c2O)CC1 (stereo not shown),19.7
9,O=C(Cc1ccc(Cl)cc1)Nc1ccc(CN2CCCCC2)cc1,-64.9
10,COc1ccccc1NC(=S)NNC(=O)c1ccccc1Br,-70.9
11,COc1ccc(CNC(=O)CN2CCC(C(=O)c3ccc(OC)cc3)CC2)cc1,-58
12,COc1ccc2c(c1)CC/C(=C/c1ccncc1)C2=O,-55.2
13,O=C(Nc1ccncc1)c1cccc(S(=O)(=O)N2CCCC2)c1,-60.7
14,O=C1C=C(c2ccc(-c3ccccc3)cc2)C[C@@H](c2ccc(Cl)cc2)C1,21.8
15,Fc1ccc(CN2CCSCC2)cc1Br,-11.1
16,Cc1nc2nc(SCc3ccc([N+](=O)[O-])cc3)[nH]c2cc1Br,1.02
17,COC(=O)c1ccc(Nc2cc(C)nc3nc(C)nn23)cc1,-37.8
18,COc1cccc(CN2CCN(CCCc3ccccc3)C(CCO)C2)c1O (stereo not shown),-72.4
19,O=C(NCCCn1ccnc1)c1cc([N+](=O)[O-])cc([N+](=O)[O-])c1,-4.05
20,CC1(C)Cc2c(cnn2-c2cccc(F)c2)C(NC(=O)CCc2cnccn2)C1 (stereo not shown),-28.4
21,Cc1ccc(-c2nn(CC(=O)N3CCOCC3)c(=O)c3ccccc23)cc1S(=O)(=O)N(C)C,-22.6
22,CC(C)C(=O)N1N=C(c2ccc(NS(C)(=O)=O)cc2)CC1c1cccs1 (stereo not shown),-68.7
